# PubChem BioAssay (NCI)
# The panel holds about 79,000 compounds, 15% with a hit somewhere; the sample as a whole holds those more often. A number with no mark means an inactive call. The source made the active and inactive calls. No stated cut-off is given here; in the data, active means growth inhibition above about 70%; inactive means the rest.
# Key:
# [1] = NCI Yeast Anticancer Drug Screen. Data for the rad52 strain (AID 147);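 further: 0% = growth of vehicle-treated control cultures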; details: S. cerevisiae rad52 mutant growth inhibition, stronger effect = higher value
# Method in brief: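 The repair-mutant yeast strain was incubated with compounds, then growth was read and inhibition derived relative to vehicle.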
# [2] = NCI Yeast Anticancer Drug Screen. Data for the wt1 strain (AID 149);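 further: 0% = growth of vehicle-treated wt1 cultures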; details: S. cerevisiae wt1 strain (SPY 50644) growth inhibition, stronger effect = higher value
# Method in brief: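 Measured: growth of wt1 yeast under compound versus vehicle treatment, reported as inhibition.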
# [3] = NCI Yeast Anticancer Drug Screen. Data for the rad50EPP+ strain (AID 151);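 further: 0% = growth of vehicle-treated control cultures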; details: S. cerevisiae rad50 mutant strain, stronger effect = higher value
# Method in brief: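 Vehicle-normalised growth inhibition; rad50EPP+ yeast strain, altered in DNA damage repair, compound-treated.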
# [4] = NCI Yeast Anticancer Drug Screen. Data for the rad50 strain (AID 155);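 further: 0% = growth of vehicle-only cultures of the same strain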; details: S. cerevisiae rad50 strain growth inhibition, stronger effect = higher value
# Method in brief: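 Growth of the mutant yeast was measured after compound exposure and referenced to vehicle-treated cultures.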
# [5] = NCI Yeast Anticancer Drug Screen. Data for the mec2-1 strain (AID 157); details: S. cerevisiae mec2-1 strain, stronger effect = higher value
# Method in brief: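 Mutant yeast (mec2-1) grown with compound; growth inhibition relative to vehicle control reported.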
# [6] = NCI Yeast Anticancer Drug Screen. Data for the rad14 strain (AID 159);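 further: 0% = growth of vehicle-treated control cultures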; details: S. cerevisiae rad14 strain growth inhibition, stronger effect = higher value
# Method in brief: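 Here, inhibition of yeast growth was measured after compound exposure, using a strain with a genetic defect in DNA damage repair and vehicle-treated cultures as the reference.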
# [7] = NCI Yeast Anticancer Drug Screen. Data for the sgs1 mgt1 strain (AID 161);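 further: 0% = growth of cultures given vehicle only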; details: S. cerevisiae sgs1 mgt1 strain, stronger effect = higher value
# Method in brief: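 This yeast growth screen uses a strain with defined DNA-repair lesions; compound-treated growth is compared with vehicle-treated growth.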
# [8] = NCI Yeast Anticancer Drug Screen. Data for the CLN2oe strain (AID 163);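 further: 0% = growth of vehicle-only control cultures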; details: S. cerevisiae CLN2oe strain, stronger effect = higher value
# Method in brief: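 Compounds are applied to yeast harbouring a defined cell-cycle control change; reduced growth compared with vehicle-treated controls gives the value.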
# [9] = NCI Yeast Anticancer Drug Screen. Data for the cln2 rad14 strain (AID 165);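 further: 0% = growth equal to vehicle treated cultures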; details: S. cerevisiae cln2 rad14 strain, stronger effect = higher value
# Method in brief: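 Readout is yeast growth inhibition versus vehicle-treated controls, using a strain with cln2 and rad14 alterations exposed to compound.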
# [10] = NCI Yeast Anticancer Drug Screen. Data for the bub3 strain (AID 167); details: S. cerevisiae bub3 mutant strain, stronger effect = higher value
# Method in brief: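 Whole-cell yeast assay. The mutant strain was incubated with compounds, and growth inhibition was determined by comparison with vehicle-treated cells.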
# [11] = NCI Yeast Anticancer Drug Screen. Data for the mlh1 strain (AID 171);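 further: 0% = growth of vehicle-treated control cultures of the same strain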; details: S. cerevisiae mlh1 strain growth inhibition, stronger effect = higher value
# Method in brief: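 Measured: yeast growth. Reference: vehicle-treated controls. Organism: strain with a defined alteration affecting DNA damage repair or cell cycle control, treated with compound.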
# [12] = NCI Yeast Anticancer Drug Screen. Data for the sgs1 strain (AID 173);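 further: 0% = growth of vehicle-only control cultures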; details: S. cerevisiae sgs1 mutant, stronger effect = higher value
# Method in brief: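 Each compound was added to cultures of the altered yeast strain. Growth was recorded, and inhibition was derived by comparison with vehicle controls.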
# [13] = NCI Yeast Anticancer Drug Screen. Data for the mlh1 rad18 strain (AID 175); details: S. cerevisiae mlh1 rad18 strain growth inhibition, stronger effect = higher value
# Method in brief: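 Genetically defined yeast (DNA repair-deficient) exposed to compounds; growth inhibition determined relative to vehicle.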
# [14] = NCI Yeast Anticancer Drug Screen. Data for the rad18 strain (AID 177); details: S. cerevisiae rad18 mutant growth inhibition, stronger effect = higher value
# Method in brief: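 Vehicle-treated cultures served as the baseline for scoring compound-induced growth inhibition in DNA-repair-mutant yeast.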
# [15] = at 5.0 µM (retest, dose inferred, filed as 0.5)
# [16] = at 50.0 µM (retest, dose inferred, filed as 5.0)
structure (smiles),measurement,setting,value
C=Cc1cnc([N+](=O)[O-])n1C,growth inhibition,[1]; at 1.2 µM,2%
same,growth inhibition,[1]; at 3.7 µM,35%
same,growth inhibition,[1]; at 11.0 µM,65%
same,growth inhibition,[1]; at 33.0 µM,85% (active)
same,growth inhibition,[1]; at 100.0 µM,95% (active)
same,growth inhibition,[2]; at 1.2 µM,13%
same,growth inhibition,[2]; at 3.7 µM,21%
same,growth inhibition,[2]; at 11.0 µM,19%
same,growth inhibition,[2]; at 33.0 µM,39%
same,growth inhibition,[2]; at 100.0 µM,85% (active)
same,growth inhibition,[3]; at 1.2 µM,-1%
same,growth inhibition,[3]; at 3.7 µM,15%
same,growth inhibition,[3]; at 11.0 µM,41%
same,growth inhibition,[3]; at 33.0 µM,82% (active)
same,growth inhibition,[3]; at 100.0 µM,91% (active)
same,growth inhibition,[4]; at 1.2 µM,3%
same,growth inhibition,[4]; at 3.7 µM,17%
same,growth inhibition,[4]; [15],23%
same,growth inhibition,[4]; at 11.0 µM,52%
same,growth inhibition,[4]; at 33.0 µM,86% (active)
same,growth inhibition,[4]; [16],87% (active)
same,growth inhibition,[4]; at 50.0 µM,78.5% (active)
same,growth inhibition,[4]; at 100.0 µM,94% (active)
same,growth inhibition,[5]; at 1.2 µM,11%
same,growth inhibition,[5]; at 3.7 µM,3%
same,growth inhibition,[5]; [15],0%
same,growth inhibition,[5]; at 11.0 µM,26%
same,growth inhibition,[5]; at 33.0 µM,87% (active)
same,growth inhibition,[5]; [16],94% (active)
same,growth inhibition,[5]; at 50.0 µM,85.7% (active)
same,growth inhibition,[5]; at 100.0 µM,95% (active)
same,growth inhibition,[6]; at 1.2 µM,-1%
same,growth inhibition,[6]; at 3.7 µM,25%
same,growth inhibition,[6]; at 11.0 µM,76% (active)
same,growth inhibition,[6]; at 33.0 µM,96% (active)
same,growth inhibition,[6]; at 100.0 µM,98% (active)
same,growth inhibition,[7]; [15],61%
same,growth inhibition,[7]; [16],95% (active)
same,growth inhibition,[7]; at 50.0 µM,83.1% (active)
same,growth inhibition,[8]; at 1.2 µM,-14%
same,growth inhibition,[8]; at 3.7 µM,8%
same,growth inhibition,[8]; at 11.0 µM,14%
same,growth inhibition,[8]; at 33.0 µM,33%
same,growth inhibition,[8]; at 100.0 µM,86% (active)
same,growth inhibition,[9]; [15],39%
same,growth inhibition,[9]; [16],93% (active)
same,growth inhibition,[9]; at 50.0 µM,90.2% (active)
same,growth inhibition,[10]; at 1.2 µM,-5%
same,growth inhibition,[10]; at 3.7 µM,-2%
same,growth inhibition,[10]; [15],8%
same,growth inhibition,[10]; at 11.0 µM,-2%
same,growth inhibition,[10]; at 33.0 µM,20%
same,growth inhibition,[10]; [16],69%
same,growth inhibition,[10]; at 50.0 µM,82.1% (active)
same,growth inhibition,[10]; at 100.0 µM,82% (active)
same,growth inhibition,[11]; at 1.2 µM,-4%
same,growth inhibition,[11]; at 3.7 µM,7%
same,growth inhibition,[11]; at 11.0 µM,18%
same,growth inhibition,[11]; at 33.0 µM,44%
same,growth inhibition,[11]; at 100.0 µM,90% (active)
same,growth inhibition,[12]; at 1.2 µM,22%
same,growth inhibition,[12]; at 3.7 µM,51%
same,growth inhibition,[12]; at 11.0 µM,69%
same,growth inhibition,[12]; at 33.0 µM,85% (active)
same,growth inhibition,[12]; at 100.0 µM,92% (active)
same,growth inhibition,[13]; [15],79% (active)
same,growth inhibition,[13]; [16],90% (active)
same,growth inhibition,[13]; at 50.0 µM,90.2% (active)
same,growth inhibition,[14]; at 1.2 µM,85% (active)
same,growth inhibition,[14]; at 3.7 µM,92% (active)
same,growth inhibition,[14]; at 11.0 µM,94% (active)
same,growth inhibition,[14]; at 33.0 µM,94% (active)
same,growth inhibition,[14]; at 100.0 µM,94% (active)
